Structures are written as SMILES. About 83,000 compounds went through this panel and 20% of them were active in at least one assay; those are over-represented in the sample as a whole.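 The endpoint reported here, percent growth, reads 100 for growth as untreated, 0 for no net growth and -100 for all cells dead.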 The source made the active and inactive calls. The calls were made as follows: active = growth percent below 10; inactive = the rest.

Experimental findings from PubChem BioAssay (NCI) are described below.

The assay concerns MDA-MB-468 breast. Put plainly: NCI-60 one-dose screen, 48 h (100 = growth as untreated, 0 = no growth, -100 = all killed). The conditions noted are these: 10 µM unless noted.
Consider `CC1(C)N=C(N)N=C(N)N1c1cccc(CCCCOc2ccccc2)c1`, for which the growth was 10.1% (inactive).

As to `COc1ccc(C2C=C(c3ccc(Cl)cc3)N=C3SC=CN32)c(Br)c1` (stereo not given), the growth was 61% (inactive).

As for `C=CCNCCCN1C(=O)c2ccc3c4c(ccc(c24)C1=O)C(=O)N(CCCNCC=C)C3=O`, the growth was -88.5% (active).

`O=C(Nc1ncc(Cc2cccc(C(F)(F)F)c2)s1)c1ccc(-n2cnnn2)cc1`: the growth was 16.7% (inactive).

With `O=C(NCc1ccco1)C1CCN(S(=O)(=O)c2ccc(Cl)cc2)CC1`, the growth was 56.2% (inactive).

`CC(=O)c1nn(-c2ccc(C)cc2)cc1C(=O)c1cc2c(ccc3ccccc32)oc1=O`: the growth is 118% (inactive).

Regarding `Cc1c(N)ccc(-c2ccc(N)c(C)c2S(=O)(=O)O)c1S(=O)(=O)O`, the growth was 115% (inactive).

Turning to `CC(=O)c1c[nH]c2ccc(-c3ccnc(Nc4ccc(NC(=O)C5CCCC5)c(CN5CCOCC5)c4)n3)cc12`, the growth is -53.9% (active).

As for `CC1(c2ccc3ccccc3c2)CCC(=O)O1` (stereo not given), the growth was 100% (inactive).

Regarding `COc1ccc(/C=C(\C#N)c2cc3ccccc3n2C(C)=O)cc1`, the growth was 58.8% (inactive).

Regarding `O=C(NOC(=O)c1ccccc1)c1ccccc1`, the growth was 105% (inactive).

On to `COC(c1ccc2c(c1)OCO2)C(C)Br` (stereo not given), for which the growth was 93.4% (inactive).

Regarding `C/C(=N\NC(=O)CSc1nc2ccccc2c(=O)n1CCc1ccc(S(N)(=O)=O)cc1)c1ccc(Br)cc1`, the growth is 84.1% (inactive).

As to `Clc1ccc2[nH]cc(-c3nn4cc(-c5cccnc5)nc4s3)c2c1`, the growth is 98.1% (inactive).

For the molecule `COc1ccc(CN2C(=O)OC(C)(COC(C)=O)C2=O)cc1` (stereo not given), the growth was 92.9% (inactive).

As for `COC(=O)Nc1ccc(-c2nc(-c3cccc(OC)c3)c(-c3ccnc(Br)c3)[nH]2)cc1`, the growth is 39.1% (inactive).

In the case of `C=C(C=O)[C@@H]1CC[C@]2(C(=O)O)CC[C@]3(C)C(CC[C@@H]4[C@@](C)(CCC#N)[C@H](C(=C)C=O)CC[C@]43C)[C@@H]12` (stereo not given in full), the growth was 79.8% (inactive).

With `COCCOc1cc2ncnc(N3CCN(c4ncc(S(=O)(=O)N5CCCCC5)cn4)CC3)c2cc1OCCOC`, the growth is 75.3% (inactive).

As to `O=c1c2c(c(=O)n1O)c1c3ccc[nH]c3nc1c1nc3[nH]cccc3c12`, the growth is 64% (inactive).

Take `CCCC/C(=N\N=C(N)N)c1ccc(F)cc1`: the growth is -12.3% (active).

Take `O=C(Nc1cccc(Cl)c1)OCC(COC(=O)Nc1cccc(Cl)c1)(COC(=O)Nc1cccc(Cl)c1)[N+](=O)[O-]`: the growth was 16.5% (inactive).

As to `O=C(O)c1ccc([N+](=O)[O-])cc1S(=O)(=O)O`, the growth was 98.6% (inactive).

On to `Cc1ccc(CSc2nc(-c3ccc(Cl)cc3)c(C#N)c(N3CCOCC3)n2)cc1`, for which the growth was 84% (inactive).

Regarding `C=CC(=O)N1CC2(CC(n3nc(-c4ccc(Oc5ccccc5)cc4)c4c(N)ncnc43)C2)C1`, the growth is -8.12% (active).

Take `CC1=C(C)C(=O)C(Nc2cccc(C(=O)OC(C)(C)C)c2)=CC1=O`: the growth is 37.5% (inactive).

`COc1ccc2c(c1)c(C(=O)c1nc(-c3cn(C)c4ccccc34)no1)cn2C`: the growth was 108% (inactive).

`COc1cc(/C=C/C(=O)c2ccc(Cl)cc2)ccc1Oc1nc(NCCO)nc(N2CCOCC2)n1`: the growth was 91.5% (inactive).

With `O=C1NC(=Nc2ccc(O)cc2)S/C1=C\c1cccc(Cl)c1`, the growth was 44.5% (inactive).

On to `Nc1ncnc(Nc2ccc(C(F)(F)F)cc2)n1`, for which the growth was 108% (inactive).

As for `Cc1cccc(Cc2cnc(NC(=O)CCc3ccc(C)o3)s2)c1`, the growth was 5% (active).

Take `CC1(O)CCC(Nc2cc(-c3ccc(C(F)(F)F)cc3)c(C#N)c3nc4ccccc4n23)CC1` (stereo not given): the growth was 86.8% (inactive).

`CCOC(=O)C1(N)CCCCC1`: the growth is 105% (inactive).

For `C=CC(=O)NCc1cccc(Nc2ncc(Br)c(NCCCNC(=O)C3CCC3)n2)c1`, the growth was -80.4% (active).

Take `COc1ccccc1C(C[N+](=O)[O-])c1c(-c2ccccc2)[nH]c2cc(C)ccc12` (stereo not given): the growth is 44.4% (inactive).

`C[C@@H](C[C@H](CCOCc1cccnc1)c1ccccc1)c1cc2ccccc2o1`: the growth is 99.5% (inactive).

Consider `COc1cc(C2CC(c3ccc(C)cc3)=NN2C=O)ccc1Oc1nc2c(c(=O)n(C)c(=O)n2C)n1C` (stereo not given), for which the growth was 73.8% (inactive).

For the molecule `C=C1C(=O)O[C@H]2[C@H]1CC/C(COC(=O)CCCC(=O)OC/C1=C/CC[C@@]3(C)O[C@H]3[C@H]3OC(=O)C(=C)[C@@H]3CC1)=C\CC[C@@]1(C)O[C@@H]21`, the growth is -19.1% (active).

With `O=c1ccc2nc(-c3ccccn3)nn(-c3ccccc3)c-2c1`, the growth is -32.1% (active).

As to `COC(=O)C(Cc1ccccc1)NC(=O)c1ccc(NC(=O)c2[nH]c(C)c(Cl)c2Cl)c(OC(C)C)c1` (stereo not given), the growth is 96.8% (inactive).

For the molecule `COc1ccccc1CNCCCN1C(=O)c2ccc3c4c(ccc(c24)C1=O)C(=O)N(CCCNCc1ccccc1OC)C3=O`, the growth is -96.6% (active).
